{"source": "ChEMBL document CHEMBL3988442", "about": "“University of Dundee, Small-Polar-MMV Screening Library” (2021)", "note": "About 900 (1.7%) of roughly 53,000 compounds showed an effect of 50% or more. Many of the other results were omitted from the sample, so strong results are more common in it than they were.", "data": [{"test_system": "Mycobacterium tuberculosis", "experiment": "Cornell - Phenotypic assay to identify agents that inhibit growth of Mycobacterium tuberculosis", "type": "functional", "parameters": "scale not given: direction of the effect not stated beside the values", "settings": "10 mM as filed; unlikely as a test dose", "units": {"Percent Effect": "%"}, "values": [{"molecule": "O=C(c1ccncc1)N1CCCC(C2=Nc3ccccc3S(=O)(=O)N2)C1", "note": "(stereo not given)", "Percent Effect": 43.45}, {"molecule": "Cc1ccc(N2CCN(c3ccccc3C)CC2C)nn1", "note": "(stereo not given)", "Percent Effect": 29.54}, {"molecule": "CCOc1cccc2c1OCC(C(=O)NS(=O)(=O)c1ccc(Br)s1)=C2", "Percent Effect": -17.73}, {"molecule": "CC(C)c1nnc(NC(=O)N(C)Cc2ccncc2)s1", "Percent Effect": -15.27}, {"molecule": "O=C(CCn1ccc2ccc(Cl)cc21)NCc1ccc(C(=O)O)cc1", "Percent Effect": 28.36}, {"molecule": "CCOC(=O)NCCC(O)c1ccoc1", "note": "(stereo not given)", "Percent Effect": 23.86}, {"molecule": "Cc1cc(C(F)(F)F)nc(N2CCN3CCCC3C2)n1", "note": "(stereo not given)", "Percent Effect": -50.74}, {"molecule": "O=C(NCc1ccccc1Cn1cncn1)C1CCCC1", "Percent Effect": 0.5526}, {"molecule": "Br.O=C(O)c1csc(NCCc2ccccc2)n1", "Percent Effect": 71.03}, {"molecule": "O=C(c1cnc(O)cn1)N1C[C@@H]2CC[C@H](C1)N(Cc1ccccc1)C2", "Percent Effect": 9.482}, {"molecule": "O=S(=O)(c1cccnc1)N1CCC(OCCCc2ccccc2)C1", "note": "(stereo not given)", "Percent Effect": 55.63}, {"molecule": "CCc1ccc(CN(C)c2cc(COC)nc3ccnn23)cc1", "Percent Effect": 59.92}, {"molecule": "CCCn1cc(-c2cc(-c3c[nH]cn3)c(C#N)c(N)n2)c(C)n1", "Percent Effect": 4.241}, {"molecule": "O=C(O)C(F)(F)F.O=C(c1ccc(F)cc1)N1C[C@@H]2CCN(c3cccnc3)C[C@@H]2C1", "Percent Effect": -2.234}, {"molecule": "CC(C)c1nc(O)c2nnn(C[C@@H]3CCCN(Cc4ccsc4)C3)c2n1", "Percent Effect": 7.526}, {"molecule": "CN1CCN(C(=O)c2cc(-c3ccco3)cs2)CC1", "Percent Effect": 25.84}, {"molecule": "CCCC(=O)N1CCOC2(COCCN(CC(=O)NC)C2)C1.O=C(O)C(F)(F)F", "note": "(stereo not given)", "Percent Effect": 6.771}, {"molecule": "Cc1nccn1CCCn1cncc1-c1ccc2c(c1)CCCN2C.Cl", "Percent Effect": 0.2069}, {"molecule": "CCn1nc(C)c(CNC(=O)c2nnc3ccc(OC)cc3n2)c1C", "Percent Effect": -22.43}, {"molecule": "CCCc1ccc(N2CCN(Cc3nc4ccccc4n3C)CC2)cc1", "Percent Effect": -0.4475}, {"molecule": "CCOCCN1CCN(CCc2nc3ccccc3c(=O)[nH]2)CC1", "Percent Effect": 106.8}, {"molecule": "CC(C)NC(=O)[C@@H](NC(=O)N1CCN(c2ccc(Cl)cc2)CC1)C(C)C", "Percent Effect": 70.57}, {"molecule": "COc1ccc(OC)c(C2CCN(C3CCOCC3)C2)c1", "note": "(stereo not given)", "Percent Effect": -54.14}, {"molecule": "Cc1nn(C)c(Cl)c1CNCc1cccnc1N1CCCCC1.Cl", "Percent Effect": 10.36}, {"molecule": "Cc1cc(F)ccc1N1CCCC(NC2CCSCC2)C1=O", "note": "(stereo not given)", "Percent Effect": -0.6719}, {"molecule": "C=Cn1ncc(CN2CCC(c3ncc(Cl)cc3S(C)(=O)=O)CC2)c1C", "Percent Effect": 0.06604}, {"molecule": "Cc1cccc(CN2CC[C@@H]3[C@@H]2CCN3C(=O)Cc2cccs2)n1.O=C(O)C(F)(F)F.O=C(O)C(F)(F)F", "Percent Effect": 14.31}, {"molecule": "N#CCSCCCN1CCN(C(=O)c2cccc(Cl)c2)CC1", "Percent Effect": 18.37}, {"molecule": "O=C(NCC1CC1)c1nnc2ccc(Cl)cc2n1", "Percent Effect": 99.3}, {"molecule": "Cc1noc(C)c1CNC(=O)Nc1ccc(N2CCSCC2)cc1", "Percent Effect": 104.5}, {"molecule": "CC(C)c1cc(C(=O)N[C@@H]2CC[C@@H](Oc3ccccc3)[C@@H]2O)on1", "Percent Effect": 75.51}, {"molecule": "Cn1nc(Br)c2c(NCCNc3ncccn3)ncnc21", "Percent Effect": 7.21}, {"molecule": "Cc1cnc(N2CCC3(CC(=O)N(Cc4csc(C)n4)C3)C2)nc1.O=C(O)C(F)(F)F", "note": "(stereo not given)", "Percent Effect": 10.64}, {"molecule": "CCC(=O)N1CCC(c2ncc3c(n2)CCNC3)CC1", "Percent Effect": -31.27}, {"molecule": "CCCS(=O)(=O)N1CCC(NC(=O)c2cc(CC)c(C)s2)CC1", "Percent Effect": -14.58}, {"molecule": "O=C1CC(c2ccccc2C(F)(F)F)c2sc(N3CCOCC3)nc2N1", "note": "(stereo not given)", "Percent Effect": 43.16}, {"molecule": "CC(NC(=O)c1cc(-c2cccc(Cl)c2)no1)C(=O)N1CCCC1", "note": "(stereo not given)", "Percent Effect": 1.351}, {"molecule": "Cc1nn(CC(C)C)c(N(C)C)c1CNCc1ccnn1C", "Percent Effect": -14.58}, {"molecule": "COCc1ncc(CN2CCC3(CCNC(=O)CC3)CC2)cn1", "Percent Effect": 18.36}, {"molecule": "CCC(C(=O)Nc1ccc2cn(CC)nc2c1)N1CCCC1=O", "note": "(stereo not given)", "Percent Effect": 13.02}, {"molecule": "OCCN1CCCC(c2cccc(-c3ccccc3F)n2)C1", "note": "(stereo not given)", "Percent Effect": -3.425}, {"molecule": "CC(Oc1cc(Cl)cc(Cl)c1)C(=O)NCCOCC(N)=O", "note": "(stereo not given)", "Percent Effect": -19.42}, {"molecule": "Cc1nc(CCN2CCC(Oc3ccccc3F)CC2)cs1", "Percent Effect": 0.3496}, {"molecule": "Cc1ncc(-c2ccccn2)c(CCNC(=O)C2CCCC2)n1", "Percent Effect": -18.28}, {"molecule": "N#Cc1ccc(N2CCC3(CCC(=O)N3CCN3CCCC3)CC2)nc1.O=C(O)C(F)(F)F.O=C(O)C(F)(F)F", "Percent Effect": 3.156}, {"molecule": "CC1c2cc(F)ccc2CCN1C(=O)c1[nH]c(=O)[nH]c(=O)c1N", "note": "(stereo not given)", "Percent Effect": 102.8}, {"molecule": "Cc1cc(-n2cnnn2)n2ncnc2n1", "Percent Effect": -30.4}, {"molecule": "CC1CCN(c2ccc(C(=O)N3CCCC3c3nncn3C)cn2)CC1", "note": "(stereo not given)", "Percent Effect": -18.06}, {"molecule": "Nc1cc(N2CCOCC(Cc3ccc4[nH]ccc4c3)C2)ncn1", "note": "(stereo not given)", "Percent Effect": 103.2}, {"molecule": "O=C(O)C(F)(F)F.O=C(O)C(F)(F)F.c1cncc(-c2ccc3c(c2)CCC32CCN(Cc3ccco3)CC2)c1", "Percent Effect": 82.31}, {"molecule": "CCN(CC)c1nc(Nc2cccc(C(=O)O)c2)nc2ccccc12", "Percent Effect": -13.69}, {"molecule": "Fc1ccccc1NCc1nc2n(n1)CCCCC2", "Percent Effect": 6.356}, {"molecule": "CN(C)CCN1CCC2(CC1)CN(c1cccnc1)C(=O)CO2", "Percent Effect": -2.61}, {"molecule": "CCCNC(=O)C(C)n1nc(-c2ccc(C)o2)cc(N)c1=O", "note": "(stereo not given)", "Percent Effect": 66.1}, {"molecule": "CC(=O)c1nn(-c2ccccc2Cl)c(C)c1C(C)=O", "Percent Effect": 14.3}, {"molecule": "CN(C(=O)C1(C#N)CCCCC1)c1nccs1", "Percent Effect": 17.67}, {"molecule": "CCCc1ccc(C(C)Nc2ncnc3c2CCNC3)cc1", "note": "(stereo not given)", "Percent Effect": 32.1}, {"molecule": "Cc1nc(C)n(C2CCCN(C(=O)Cc3ccc4c(c3)CCC4)C2)n1", "note": "(stereo not given)", "Percent Effect": 13.58}, {"molecule": "NCc1n[nH]c(=O)n1-c1cccc(Cl)c1Cl", "Percent Effect": -49.88}, {"molecule": "CC(C)(C)C(=O)Nc1ccc(Oc2ccsc2C(=O)O)cc1", "Percent Effect": 16.22}, {"molecule": "O=C(CC1CC1)N1CCC2(CC1)CN(Cc1cccnc1)C(=O)CO2.O=C(O)C(F)(F)F", "Percent Effect": 2.615}, {"molecule": "CC(C)N1CCC(CNCc2c[nH]nc2C(C)(C)C)C1", "note": "(stereo not given)", "Percent Effect": 7.799}, {"molecule": "CCc1ccc(C(=O)NCCNc2ncccn2)cc1", "Percent Effect": -25.5}, {"molecule": "Cc1cc(N(C)CC2COc3ccccc3O2)nc(C)n1", "note": "(stereo not given)", "Percent Effect": 22.34}, {"molecule": "CC(C)c1cc(C(=O)N2CCN(c3ccncc3)CC2)n(C)n1", "Percent Effect": 12.8}, {"molecule": "CC(C(=O)N1CCOCC1)N1CCN(Cc2nccn2C)CC1", "note": "(stereo not given)", "Percent Effect": -9.72}, {"molecule": "COc1ccc(CNC(=O)CNc2ccccc2OC)cc1", "Percent Effect": 22.93}, {"molecule": "Cc1nccc(-c2cccc(NCC(=O)N3CCOCC3)c2)n1", "Percent Effect": 9.914}, {"molecule": "Cc1nc2c(c(NCc3nc4ccccc4s3)n1)CCNCC2", "Percent Effect": 90.34}, {"molecule": "CN(Cc1nnc(C2CC2)o1)Cc1ccccc1-c1ccccc1", "Percent Effect": 24.56}, {"molecule": "CNc1cc(CCNC(=O)c2cccnc2)nc(-c2ccncc2)n1", "Percent Effect": -1.38}, {"molecule": "Cc1cc(C(N)=O)ccc1NC(=O)c1nc(N2CCCC2)ncc1Cl", "Percent Effect": 105.8}, {"molecule": "CNc1[nH]nc(N)c1C(=O)Nc1ccccc1", "Percent Effect": -18.4}, {"molecule": "CCOc1cccc2c1OCC(=O)N(c1ccc3c(c1)OCO3)C2", "Percent Effect": -8.978}, {"molecule": "CC1CCN(S(=O)(=O)NC(C)Cc2ccco2)CC1", "note": "(stereo not given)", "Percent Effect": 45}, {"molecule": "Cc1cccc(CN2C[C@@H]3CN(C(=O)C4CCOC4)C[C@@H]3C2=O)c1", "note": "(stereo not given in full)", "Percent Effect": 4.733}, {"molecule": "CCCc1cncnc1N1CCC2(CCC(=O)N(CCOC)C2)CC1", "Percent Effect": -26.49}, {"molecule": "c1ccc(C2CCCN(c3cncc(-n4cccn4)n3)CC2)cc1", "note": "(stereo not given)", "Percent Effect": 42.47}, {"molecule": "CC(C)C[C@H](N)COc1cccc(F)c1Oc1ccccc1", "Percent Effect": 5.347}, {"molecule": "O=C(Nc1cccs1)NC(CCCO)c1ccccc1", "note": "(stereo not given)", "Percent Effect": 101.4}, {"molecule": "Cc1n[nH]c(C)c1S(=O)(=O)N1CCC(Oc2cnccn2)CC1", "Percent Effect": 6.999}, {"molecule": "COc1ccccc1N1CCC(CNCc2cccc(O)c2)C1", "note": "(stereo not given)", "Percent Effect": 38.06}, {"molecule": "Cl.O=S(=O)(N1CCCC1)N1CC[C@H](c2ccccc2)[C@H]2NCCCC[C@H]21", "Percent Effect": -130.5}, {"molecule": "O=C(c1cc(C2CCCCC2)no1)N1C[C@H]2C[C@H](O)C[C@H]2C1", "Percent Effect": 24.89}, {"molecule": "CCOc1cccc(C2CC(=O)NCc3nc(N4CCCC4)sc32)c1", "note": "(stereo not given)", "Percent Effect": -20.96}, {"molecule": "COCC(C)N1CCN(CCc2ccc3c(c2)CCO3)CC1", "note": "(stereo not given)", "Percent Effect": -12.27}, {"molecule": "NC1(c2nc(-c3cccs3)cc(=O)[nH]2)CCCCC1", "Percent Effect": -54.45}, {"molecule": "Cc1nc(Nc2cnccn2)cc(C2CCN(CCO)C2)n1.O=CO", "note": "(stereo not given)", "Percent Effect": -24.26}, {"molecule": "N#Cc1cccc(S(=O)(=O)N2CCCCC2C(N)=O)c1", "note": "(stereo not given)", "Percent Effect": 15.32}, {"molecule": "CSCC[C@H](NC(=O)Cn1ccc2c(Br)cccc21)C(=O)O", "Percent Effect": 5.043}, {"molecule": "CS(=O)(=O)NCC1CCCN(C(=O)Nc2ccccc2N2CCCC2)C1", "note": "(stereo not given)", "Percent Effect": 12.25}, {"molecule": "O=C(c1sccc1-n1cnnn1)N1CCC(Cc2ccccc2)CC1", "Percent Effect": 28.81}, {"molecule": "CCc1ccc(S(=O)(=O)Nc2cc(OC)c(OC)cc2C(=O)O)s1", "Percent Effect": 16.65}, {"molecule": "COc1ccc(-c2nc(CN3CC(n4cc(C)cn4)C3)no2)cc1", "Percent Effect": 55}, {"molecule": "CC(=O)N1CCCC1c1nc(C)c2c(n1)N(Cc1ccccn1)CCC2", "note": "(stereo not given)", "Percent Effect": -10.82}, {"molecule": "O=C(O)C(F)(F)F.c1coc(CN2CCc3nnc(COc4cncnc4)n3CC2)c1", "Percent Effect": 21.79}, {"molecule": "CCCc1cc(=O)[nH]c(-n2nc(-c3cccs3)cc2N)n1", "Percent Effect": 94.38}, {"molecule": "Cc1nc(C(=O)Nc2cccnc2)c(C(C)C)s1", "Percent Effect": 51.63}, {"molecule": "CCC1CCCCCN1C(=O)c1cc(C#N)c(SC)[nH]c1=O", "note": "(stereo not given)", "Percent Effect": -5.356}, {"molecule": "O=C(NCCCOCC1CCCO1)c1cccnc1N1CCCC1", "note": "(stereo not given)", "Percent Effect": 105.2}]}]}
